# Out of some 1,300 compounds screened, about 460 (35%) were called active. Inconclusive results (about 39%) are left out. Calls follow the shape of the dose curve; as a rule, active = well fitted inhibition curve with a large enough effect; inconclusive = small, poorly fitted or top-dose-only effect; inactive = flat fitted curve, though single readings scatter. Some of the results follow.
# Molecular target: Protein phosphatase EYA2 (Homo sapiens) (UniProt O00167)
# Assay: qHTS for Inhibitors of the Phosphatase Activity of Eya2: Confirmatory Assay for Cherry-picked Compounds; also: nearly all actives have a fitted effect of over 65% in size
# Details: purified EYA2 phosphatase activity, qHTS confirmation; series mostly up to 46.1 µM
# How it was run: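 Eya2 (0.2 uM working solution) preincubated 10 min at room temperature with compound in pH 7.5 HEPES buffer with MgCl2, BSA, DTT. OMFP added (50 uM working solution), 10 min more; fluorescence 485/525 nm, normalized to EGTA and DMSO.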
# Potency is read from the fitted curve at half-maximal effect.
# Protein phosphatase EYA2 (Homo sapiens), sequence (O00167 whole entry, looked up): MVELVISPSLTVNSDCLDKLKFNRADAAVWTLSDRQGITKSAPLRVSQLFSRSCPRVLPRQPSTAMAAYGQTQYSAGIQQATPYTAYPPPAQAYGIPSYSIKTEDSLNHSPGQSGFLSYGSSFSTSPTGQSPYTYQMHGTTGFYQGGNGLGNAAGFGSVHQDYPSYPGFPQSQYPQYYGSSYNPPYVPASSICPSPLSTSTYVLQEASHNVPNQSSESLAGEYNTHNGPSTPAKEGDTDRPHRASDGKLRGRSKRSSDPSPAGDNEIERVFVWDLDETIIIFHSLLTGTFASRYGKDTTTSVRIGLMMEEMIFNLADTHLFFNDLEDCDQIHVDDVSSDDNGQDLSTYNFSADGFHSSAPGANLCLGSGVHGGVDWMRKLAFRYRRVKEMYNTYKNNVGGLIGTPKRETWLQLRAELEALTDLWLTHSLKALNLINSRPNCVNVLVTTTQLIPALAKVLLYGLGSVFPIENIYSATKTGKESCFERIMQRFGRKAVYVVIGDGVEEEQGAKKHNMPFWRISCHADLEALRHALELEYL
row,SMILES,Potency
1,CC(=O)Nc1ccc(S(=O)(=O)O)c2cc(S(=O)(=O)O)c(N=Nc3ccc(N=Nc4ccc(S(=O)(=O)O)cc4)c4ccc(S(=O)(=O)O)cc34)c(O)c12,1.51 µM (active)
2,CCOC(=O)C(C)Sc1nc(-c2ccccn2)ncc1OC (stereo unspecified),2.13 µM (active)
3,Cc1cc(/C=C2\C(=N)N3N=C(CC(=O)N4CCOCC4)SC3=NC2=O)c(C)n1Cc1ccccc1,inactive
4,COc1cc(NC(=O)c2cccs2)c(OC)cc1NC(=O)Cc1ccccc1,10.7 µM (active)
5,CCOc1ccc(Nc2nc(N)nc(CN(C)C3CCCCC3)n2)cc1,inactive
6,O=S(=O)(O)c1ccc2c(N=Nc3ccc(S(=O)(=O)O)c4ccccc34)c(O)c(S(=O)(=O)O)cc2c1,7.57 µM (active)
7,O=C(C1CCN(c2nnc(-n3cccc3)s2)CC1)N1CCOCC1,inactive
8,CCc1nnc2c(N(C)C)nc3ccccc3n12,15.1 µM (active)
9,Cc1ccc(S(=O)(=O)Nc2c(C)n(C)n(-c3ccccc3)c2=O)cc1C(=O)OC(C)C(=O)N(C)c1ccccc1 (stereo unspecified),inactive
10,N#Cc1c2nc3ccccc3nc2n2cc(NC(=O)c3ccc(F)cc3)ccc12,4.26 µM (active)
11,O=C(CSc1ccc2nnc(-c3ccccn3)n2n1)Nc1ccccc1C(F)(F)F,19 µM (active)
12,O=C(O)c1ccc2c(c1)C(=O)N(c1ccc(/C=C/C(=O)c3ccccc3)cc1)C2=O,19 µM (active)
13,COc1ccc(Nc2nnc(-c3ccc(C(N)=O)cc3)c3ccccc23)cc1,4.78 µM (active)
14,CCCC(=O)Nc1ccc(NC(=S)NC(=O)c2cccs2)cc1,inactive
15,O=C(O)CCCCCNS(=O)(=O)c1cccc2c1C(=O)c1ccccc1C2=O,6.01 µM (active)
16,O=C(O)c1c(C(=O)N2N=C3/C(=C/c4ccccc4)CCCC3C2c2ccccc2)cccc1[N+](=O)[O-] (stereo unspecified),inactive
17,O=C1C=CC(=O)c2c(O)c(N3CCN(CCOCCO)CC3)c(Br)c(O)c21,13.5 µM (active)
18,O=S(=O)(Nc1cccc(-c2cn3cccnc3n2)c1)c1ccc(F)cc1,13.5 µM (active)
19,O=C1C(Nc2cccc(O)c2)=C(N2CCCCC2)C(=O)c2ccccc21,15.1 µM (active)
20,CNc1c(Br)cc(C(O)C2=CCc3ccccc32)cc1Br (stereo unspecified),inactive
21,CCOC(=O)NNc1nncc2ccccc12,inactive
22,Cc1cc(Nc2ccc([N+](=O)[O-])cc2)c2ccccc2n1,inactive
23,N#C/C(=C\c1ccc(OC(=O)c2ccc(Br)s2)cc1)c1nc2ccccc2[nH]1,inactive
24,COc1ccc(CC(=O)Nc2cccc(Cl)c2C)cc1S(=O)(=O)N1CCOCC1,inactive

row,SMILES,Potency
1,COc1ccccc1OCc1ccc(C(=O)Nc2cc(OC)c(OC)c(OC)c2)o1,inactive
2,COc1ccc(N(CC(=O)Nc2cccc(C(C)=O)c2)S(=O)(=O)c2ccc(NC(C)=O)cc2)cc1,inactive
3,CC1CCc2c(sc(NC(=O)/C=C/c3cccs3)c2C(=O)O)C1 (stereo unspecified),19 µM (active)
4,COc1ccccc1/C=C/C=N/N1CCN(Cc2cccc3ccccc23)CC1,8.49 µM (active)
5,Cc1cccc(S(=O)(=O)C(C#N)c2nc3ccccc3nc2N2CCOCC2)c1 (stereo unspecified),inactive
6,O=C(NCc1ccc2c3c(cccc13)C(=O)N2)c1cccs1,inactive
7,COc1cc(OC)c(NC(=O)CN(C)S(=O)(=O)c2ccc(-c3ccc(=O)[nH]n3)s2)cc1Cl,4.26 µM (active)
8,O=C1c2ccccc2C(=O)N1CCCc1cn(C[C@H]2CC[C@@H]([C@@H]3CC[C@H](Cn4cc(CCCN5C(=O)c6ccccc6C5=O)nn4)O3)O2)nn1,inactive
9,Cc1ccc(-c2csc(NC(=O)c3ccccc3F)c2C(=O)O)cc1,7.57 µM (active)
10,CCN1C(=O)/C(=C2/C=Cc3ccccc3N2CC)SC1=S,3.79 µM (active)
11,COc1ccc(-c2nnc(NC(=O)c3ccc(S(=O)(=O)N(C)CC4CCCO4)cc3)o2)c(OC)c1 (stereo unspecified),21.3 µM (active)
12,COc1cnc(-c2ccccn2)nc1Oc1ccc(C(C)(C)C)cc1,3.79 µM (active)
13,O=C(Nc1cc(S(=O)(=O)N2CCOCC2)ccc1Cl)c1cc(=O)c2ccccc2o1,inactive
14,CCOC(=O)c1c(C)oc2c1c(C=NCc1ccccn1)c(O)c1ccccc12,15.1 µM (active)
15,Cc1ccccc1Nc1c(-c2ccccn2)nc2ccccn12,2.39 µM (active)
16,C#Cc1cccc(NC(=O)CSc2nnc(-c3ccc(C(F)(F)F)cn3)o2)c1,15.1 µM (active)
17,CN(C)C1=C2C=CC=CC2/C(=C2/C=Cc3ccccc32)C=C1 (stereo unspecified),8.49 µM (active)
18,O=[S+]([O-])([O-])c1ccc2c(c1)cc([S+](=O)([O-])[O-])c1nn(-c3ccc(/C=C/c4ccc(-n5nc6c([S+](=O)([O-])[O-])cc7cc([S+](=O)([O-])[O-])ccc7c6n5)cc4[S+](=O)([O-])[O-])c([S+](=O)([O-])[O-])c3)nc12,6.75 µM (active)
19,Cc1cc(NC(=O)c2cccc(N3C(=O)CCC3=O)c2)no1,inactive
20,CC1CCC(=NNc2ccc(C(F)(F)F)cc2[N+](=O)[O-])CC1 (stereo unspecified),7.57 µM (active)
21,Cc1ccc(C(=O)Oc2ccc(C(=O)COC(=O)c3cnccn3)cc2)cc1,0.478 µM (active)
22,Cc1cc(C(=O)COC(=O)c2cccnc2Cl)c(C)n1-c1c(C)n(C)n(-c2ccccc2)c1=O,inactive
23,COc1cc(CNC(=O)Nc2nc(C(N)c3ccccc3)cs2)cc(OC)c1OC (stereo unspecified),19 µM (active)
24,O=C(Nc1cc([N+](=O)[O-])ccc1O)c1cccc(C(=O)Nc2cc([N+](=O)[O-])ccc2O)c1,3.79 µM (active)

row,SMILES,Potency
1,C[N+](C)(CCCCCI)c1ccc(/C=C/c2nc3ccccc3s2)cc1,13.5 µM (active)
2,CC1CCN(CC2C(=O)O[C@@H]3C[C@@]4(C)CCC[C@H](C)C4=C[C@H]23)CC(C)(C)C1 (stereo partly specified),inactive
3,Cn1c(=O)c2[nH]c(COc3ccccc3)nc2n(C)c1=O,inactive
4,CCN(CC)c1ccc(/C=C2\CCC(/C=C(\C#N)C(=O)Nc3ccccc3F)=C2N2CCOCC2)cc1,3.01 µM (active)
5,COc1cc(NC(=O)c2cccs2)c(OC)cc1NC(=O)Nc1ccc(F)cc1,inactive
6,O=C(/C=C/c1ccccc1)Oc1ccc(C(=S)N2CCOCC2)cc1,1.51 µM (active)
7,c1ccc2c(c1)nc(Nc1ccc(N3CCCCC3)cc1)c1nncn12,16.9 µM (active)
8,CCOC(=O)Cc1nnc(NC(=O)CSc2nnc3c4ccccc4n(C)c3n2)s1,16.9 µM (active)
9,CC1(C)CC(=O)C(C2C3=C(CC(C)(C)CC3=O)Oc3c(Br)cc(Br)cc32)=C(O)C1 (stereo unspecified),3.79 µM (active)
10,Cc1cc(NC(=O)c2cccs2)cc(-c2nc3ncccc3o2)c1O,inactive
11,COc1cc(NC(=O)c2cccs2)c(OC)cc1NC(=O)CCn1nnc2ccccc21,16.9 µM (active)
12,Cc1ccc(SCc2nc(N)nc(Nc3ccccc3C)n2)cc1C,inactive
13,COc1ccc(Nc2nc(C(C)(C)C)nc3c2nnn3Cc2ccccc2Cl)cc1OC,inactive
14,CCOC(=O)C1CCN(C2=C(NS(=O)(=O)c3ccc(Br)cc3)C(=O)c3ccccc3C2=O)CC1,3.79 µM (active)
15,CC1CCC2C(=O)N(c3ccc(C(=O)Oc4cccc5cccnc45)cc3)C(=O)C2C1 (stereo unspecified),8.49 µM (active)
16,Cc1cccc(NC(=S)N(CCN2CCOCC2)Cc2cc3cc4c(cc3[nH]c2=O)OCCO4)c1,inactive
17,Cc1csc(NC(=O)CSc2ccc(-c3ccccn3)nn2)n1,4.26 µM (active)
18,Clc1cccc(-c2ccc(CNCc3ccccn3)o2)c1,19 µM (active)
19,O=C(O)C1=NN(c2cc(Cl)c(S(=O)(=O)O)cc2Cl)C(=O)C1,8.49 µM (active)
20,c1ccc2cc(CSCc3nc4ccccc4[nH]3)ccc2c1,inactive
21,CCOc1ccc(Nc2cc3n(c(=O)n2)CCc2cc(OC)c(OC)cc2-3)cc1,6.75 µM (active)
22,O=C(O)c1ccc2c(c1)C(=O)N(c1cccc(-c3nc4ccccc4s3)c1)C2=O,inactive
23,CC(=O)NC(c1ccc(Cl)cc1)c1ccc2cccnc2c1O (stereo unspecified),2.13 µM (active)
24,CCOc1cccc(CN2CCC(CCC(=O)NC3CC3)CC2)c1O,inactive

row,SMILES,Potency
1,C[n+]1ccc(/C=C/c2cc[n+](C)c3ccccc23)c2ccccc21,9.53 µM (active)
2,Cc1ccccc1OCCn1cc(C(=S)N2CCN(C)CC2)c2ccccc21,16.9 µM (active)
3,Cc1cc(C(=O)c2ccccc2)cc(C)c1O,1.9 µM (active)
4,O=C(Nc1ccc(Nc2ccccc2)cc1)c1ccc(Cl)cc1[N+](=O)[O-],inactive
5,Nc1n[nH]c2cc(=O)n(-c3ccc(Cl)cc3)nc12,inactive
6,O=C(NC1CCCC1)c1cc(=O)[nH]c2ccccc12,inactive
7,COC(=O)c1ccc(OC(=O)c2cccs2)cc1,10.7 µM (active)
8,CC1=C(/C=C/C(C)=C/C=C/C(C)=C/C(=O)Nc2ccc(O)cc2)C(C)(C)CCC1,inactive
9,CCCNC(=O)C1(C)CCN(Cc2cccc(OC(=O)c3ccccc3)c2)C1 (stereo unspecified),inactive
10,Cc1cc(Nc2ccccc2C(=O)O)n(-c2cccc(Cl)c2)n1,6.75 µM (active)
11,O=C(N[C@@H]1CC[C@H](CCn2cc(-c3ccccn3)nn2)O[C@@H]1CO)c1ccncc1,19 µM (active)
12,N#C/C(=C\c1ccc(OC(=O)c2ccc(Cl)s2)cc1)c1nc2ccccc2[nH]1,inactive
13,CC(C)N=c1cc2n(-c3ccc(Cl)cc3)c3ccccc3nc-2cc1Nc1ccc(Cl)cc1,1.9 µM (active)
14,CC(=O)Nc1ccc(S(=O)(=O)NC2=C(N3CCN(Cc4ccccc4)CC3)C(=O)c3ccccc3C2=O)cc1,19 µM (active)
15,CCOC(=O)c1c2ccc(OCC(=O)NN)cc2n2ccccc12,inactive
16,N#C/C(=C/c1ccc(OC(=O)c2ccc(Br)s2)cc1)c1nc2ccccc2[nH]1,inactive
17,Cc1ccc(Nc2nnc(SCC(=O)c3c(N)n(C4CC4)c(=O)[nH]c3=O)s2)cc1C,inactive
18,O=c1c2ccccc2nnn1CSc1nnc(C2COc3ccccc3O2)n1-c1ccccc1 (stereo unspecified),inactive
19,CCOC(=O)CN1C(=O)/C(=C2\SC(=S)N(NC(=O)c3cccnc3)C2=O)c2ccccc21,19 µM (active)
20,COc1ccc(Nc2nc(N)nc(CSC(=S)N3CCCCC3)n2)cc1,inactive
21,COc1ccc(N2CCN(Cc3cc4c(cc3Br)OCCO4)CC2)cc1,15.1 µM (active)
22,CCc1ccc(-c2csc(NC(=O)C3CC(=O)N(c4ccc5c(c4)OCCO5)C3)n2)cc1 (stereo unspecified),inactive
23,COc1cc2c(cc1OC)-c1cc(Nc3ccccc3)nc(=O)n1CC2,6.75 µM (active)
24,CCOC(=O)N1CCN(S(=O)(=O)c2ccc(C(=O)NNc3nc4ccc(Cl)cc4s3)cc2)CC1,inactive

# From PubChem BioAssay AID720540 (National Center for Advancing Translational Sciences (NCATS), 2013)
